From PubChem BioAssay (Tox21)
The source made the active and inactive calls. Calls follow the shape of the dose curve; as a rule, active = well fitted activation curve with a large enough effect in the repeat runs; inconclusive = weak or mixed curves; inactive = flat fitted curve, though single readings scatter.

assay: A CellTox Green Cytotoxicity Assay to monitor cytotoxicity in HEK293 cells - 0 hour (AID 1224869); details: CellTox Green fluorescence; series mostly up to 76.8 µM; cytotoxicity: at the top concentration; also: nearly all actives have a fitted effect of over 50% in size
From the text: National Center for Advancing Translational Sciences [NCATS]
NIH Chemical Genomics Center [NCGC]
U.S. Environmental Protection Agency [EPA]
National Institutes of Environmental Health Sciences [NIEHS]
National Toxicology Program [NTP]
Cell-based models are critical for drug discovery. Determining the natural cytotoxic effects resulting from test compounds is an essential research activity. A CellTox Green Cytotoxicity Assay to monitor cytotoxicity in real time of continues cell culture during 40 hours of the compound treatment was used to screen Tox21 10K library compounds in Hek293 cells. CellTox Green Cytotoxicity Assay is a nonlytic, homogeneous, biofluorescent method to measure cytotoxicity in cell culture after experimental manipulation. The assay system uses a proprietary asymmetric cyanine dye that is excluded from viable cells but preferentially stains the dead cell's DNA. […] Viable cells produce no appreciable increases in fluorescence. Therefore, the fluorescence signal produced by the binding interaction with dead cell DNA is proportional to cytotoxicity.
The mixture of Hek293 cell suspension and reagents were dispensed at 600cells/6 ul/well in 1536-well tissue culture treated black solid bottom plates using a Multidrop dispenser. After the assay plates were incubated at a 37 C/5% CO2 incubator for 5 hours, 23 nL of compounds dissolved in DMSO, positive and negative controls was transferred to the assay plate by a pintool work station. The plates were incubated at 37 C for 40 hours. The fluorescence intensity were measured at 0h, 8h, 16h, 24h, 32h and 40h time points using ViewLux plate reader during compound treatment.
% is scaled to controls: 0 for no effect and ±100 for the full control effect.

Row | Compound | cytotoxicity
1 | CCCOCC(C)OCC(C)O (stereo not given) | 2.41% (inactive)
2 | CCN1CCN(c2cc3c(cc2F)c(=O)c(C(=O)O)cn3C2CC2)CC1 | 2.72% [at 35.3 µM] (inactive)
3 | C[C@H]1O[C@@H](n2cc(F)c(=O)[nH]c2=O)[C@H](O)[C@@H]1O | 6.13% [at 35.3 µM] (inactive)
4 | CCN1CCCC(OC(=O)C(c2ccccc2)c2ccccc2)C1 (stereo not given) | -8.02% [at 35.3 µM] (inactive)
5 | CCn1c(=O)c2c(nc(/C=C/c3ccc(OC)c(OC)c3)n2C)n(CC)c1=O | -1.21% [at 35.3 µM] (inactive)
6 | C#CC(O)CCCCC (stereo not given) | -7.51% (inactive)
7 | O=c1[nH]c(=O)n([C@H]2O[C@H](CO)[C@@H](O)[C@@H]2O)cc1/C=C\Br | -0.294% [at 35.3 µM] (inactive)
8 | NS(=O)(=O)c1cc(C2(O)NC(=O)c3ccccc32)ccc1Cl (stereo not given) | 12.1% [at 35.3 µM] (inactive)
9 | O=[N+]([O-])c1ccc(CCO)cc1 | -5.04% (inactive)
10 | C=CCOc1nc(OCC=C)nc(OCC=C)n1 | -0.693% (inactive)
11 | CCCCCCCCCCCCCCCCCC(=O)OCCCCCCCCCCCCCC(C)C | -1.14% (inactive)
12 | Nc1nc(F)nc2c1ncn2[C@@H]1O[C@H](CO)[C@@H](O)[C@@H]1O | 0.761% [at 35.3 µM] (inactive)
13 | O=C(O)CCNC(=O)c1ccc(N=Nc2ccc(O)c(C(=O)O)c2)cc1 | -11.1% [at 35.3 µM] (inactive)
14 | Cc1ccccc1C(=O)O | 6.1% (inactive)
15 | C[N+](C)(C)CC[N+]1(C)Cc2c(Cl)c(Cl)c(Cl)c(Cl)c2C1 | -0.293% [at 35.3 µM] (inactive)
16 | CN(C)CCOC(c1ccc(Cl)cc1)c1ccccn1 (stereo not given) | -7.78% [at 35.3 µM] (inactive)
17 | CC1=CC(C)C(C=O)C(C)C1 (stereo not given) | 5.29% (inactive)
18 | CCCCOCC(C)OCC(C)O (stereo not given) | 4.55% (inactive)
19 | NC(=O)c1c(Cl)cccc1Cl | -4.05% (inactive)
20 | CCOC(=O)[C@H](CCc1ccccc1)N[C@@H](C)C(=O)N1CCC[C@H]1C(=O)O | 4.98% [at 35.3 µM] (inactive)

Row | Compound | cytotoxicity
21 | CCC(C(=O)NC(N)=O)c1ccccc1 (stereo not given) | -6.25% (inactive)
22 | Cc1nccn1CC1CCc2c(c3ccccc3n2C)C1=O (stereo not given) | -1.99% [at 35.3 µM] (inactive)
23 | CCn1cc(C(=O)O)c(=O)c2cc(F)c(N3CCN(C)CC3)cc21 | -2.39% [at 15.8 µM] (inactive)
24 | CC(=O)c1ccc(C)cc1 | 0.886% (inactive)
25 | CCCC=O | -6.56% (inactive)
26 | O=C(O)c1ccc[n+]([O-])c1 | -1.59% [at 35.3 µM] (inactive)
27 | CC(C)[N+](C)(C)CC(O)COc1cccc2ccccc12 (stereo not given) | -0.731% [at 35.3 µM] (inactive)
28 | O=S(=O)(O)c1ccccc1O | 1.93% (inactive)
29 | CCCCc1ccc2cccc(S(=O)(=O)O)c2c1 | -7.05% (inactive)
30 | CCCc1ccc(N)cc1 | -1.23% (inactive)
31 | CCC(C)(C)C1CCC(OC)CC1 (stereo not given) | 0.417% (inactive)
32 | CC(C)c1cccc(C(C)C)c1N | -6.91% (inactive)
33 | NC1CCN(c2cccc(Cl)n2)CC1 | -1.49% [at 35.3 µM] (inactive)
34 | CCC(=O)/C=C/c1ccc(OC)cc1 | -2.43% (inactive)
35 | CC(O)CN(CCCN(C)C)CCCN(C)C (stereo not given) | 0.105% (inactive)
36 | O=C1C(CCS(=O)c2ccccc2)C(=O)N(c2ccccc2)N1c1ccccc1 (stereo not given) | -8.1% [at 35.3 µM] (inactive)
37 | c1ccc(SCCSc2ccccc2)cc1 | -3.98% (inactive)
38 | CC/C=C\C#N | -3.95% (inactive)
39 | CCCCCCCCCCCCCCCCCCOCC(O)CO (stereo not given) | -9.15% [at 35.3 µM] (inactive)
40 | C=C[Si](OC)(OC)OC | -5.25% (inactive)
